Experiment in all cases: NCI-60 one-dose screen, 48 h (100 = growth as untreated, 0 = no growth, -100 = all killed)
One experiment deals with HCT-15 colon. The note with it: 10 µM unless noted.
The subject of another experiment is HT29 colon. Particulars: 10 µM unless noted.
The next experiment deals with SNB-75 CNS. The note with it: 10 µM unless noted.
A further experiment concerns SNB-19 CNS. The note with it: 10 µM unless noted.
In another experiment the test system is PC-3 prostate. Particulars: 10 µM unless noted.
For a further experiment, the system named is SK-MEL-5 melanoma. Particulars: 10 µM unless noted.
For the next experiment, the system named is UACC-62 melanoma. The note with it: 10 µM unless noted.
The subject of the next experiment is LOX IMVI melanoma. The note with it: 10 µM unless noted.
Another experiment deals with SK-MEL-28 melanoma. Particulars: 10 µM unless noted.
For another experiment, the system named is SK-MEL-2 melanoma. Particulars: 10 µM unless noted.
Another experiment has as its system SN12C renal. Particulars: 10 µM unless noted.
For a further experiment, the system named is UO-31 renal. The note with it: 10 µM unless noted.
A further experiment concerns TK-10 renal. The note with it: 10 µM unless noted.
The subject of a further experiment is ACHN renal. The note with it: 10 µM unless noted.
Another experiment deals with CAKI-1 renal. The note with it: 10 µM unless noted.
The subject of another experiment is A498 renal. The note with it: 10 µM unless noted.
For a further experiment, the system named is MOLT-4 leukemia. The note with it: 10 µM unless noted.
The subject of a further experiment is EKVX NSCLC. Particulars: 10 µM.
For a further experiment, the system named is CCRF-CEM leukemia. The note with it: 10 µM.

SMILES strings stand for the structures. The panel holds about 83,000 compounds, 20% with a hit somewhere; the sample as a whole holds those more often.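 Growth was measured after 48 h exposure to one concentration of compound in 96-well plates. Values under 10 count as active.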 Unmarked numbers belong to inactive results. Active and inactive are the calls of the source.

For 9 molecules, growth results are on record in PubChem BioAssay (NCI).

For the molecule `COC(=O)c1cc(=O)nc(N/N=C/c2ccccc2O)s1`, the growth with HCT-15 colon was 70.4%; in the experiment with HT29 colon, 92.9%; with SNB-75 CNS it was 110%; in the experiment on SNB-19 CNS it was 95.3%; in the experiment with PC-3 prostate, 86.3%; in the experiment on SK-MEL-5 melanoma it was 91.6%. The growth was 94.8% in the experiment with UACC-62 melanoma; 82.3% with LOX IMVI melanoma; 101% with SK-MEL-28 melanoma; 97.9% in the experiment with SK-MEL-2 melanoma; 90.9% with SN12C renal; 61.4% in the experiment with UO-31 renal. Moreover, the growth in the experiment on TK-10 renal is 112%; in the experiment on ACHN renal, 92.3%; in the experiment with CAKI-1 renal it was 79%; with A498 renal, 112%; in the experiment with MOLT-4 leukemia, 72.1%.
`Nc1nc2c(c3cnccc13)C(c1cccc(Cl)c1)Cc1cnccc1-2` (configuration not stated): the growth with HCT-15 colon was 7.84% (active); in the experiment on HT29 colon, 4.99% (active); in the experiment on SNB-75 CNS, 21%; with SNB-19 CNS it was 29.2%; in the experiment on PC-3 prostate, 12.8%; in the experiment on SK-MEL-5 melanoma, -16.3% (active). In addition, the growth in the experiment with UACC-62 melanoma is 26.7%; in the experiment with LOX IMVI melanoma, 8.05% (active); in the experiment on SK-MEL-28 melanoma, 56%; with SK-MEL-2 melanoma, 26.8%; in the experiment with EKVX NSCLC, 24.2%; in the experiment with SN12C renal, 33.8%. In addition, the growth is 26.1% in the experiment with UO-31 renal; 23.9% in the experiment on TK-10 renal; 15% with ACHN renal; 25.2% in the experiment with CAKI-1 renal; -5.65% (active) with A498 renal; 13.3% with CCRF-CEM leukemia. Also, the growth with MOLT-4 leukemia was 16.5%.
In the case of `CCCCCCC(C(=O)OCC)(C(=O)OCC)C1CCCCCC1`, the growth in the experiment on HCT-15 colon is 97.5%; in the experiment with HT29 colon, 98.1%; in the experiment with SNB-75 CNS, 83.7%; with SNB-19 CNS, 99.2%; in the experiment on PC-3 prostate it was 102%; with SK-MEL-5 melanoma, 100%. Also, the growth was 101% in the experiment on UACC-62 melanoma; 101% in the experiment on LOX IMVI melanoma; 106% with SK-MEL-28 melanoma; 114% in the experiment with SK-MEL-2 melanoma; 101% with SN12C renal; 90.6% in the experiment with UO-31 renal. Moreover, the growth in the experiment with TK-10 renal was 102%; with ACHN renal, 101%; in the experiment with CAKI-1 renal, 89.9%; in the experiment on A498 renal, 96.7%; with MOLT-4 leukemia, 104%.
As to `COc1cc2c(c3c1c(=O)c1cccc(F)c1n3C)C=CC(C)(C)O2`, the growth with HCT-15 colon is 71.8%; in the experiment on HT29 colon, 74.6%; in the experiment on SNB-75 CNS it was 99.1%; in the experiment with SNB-19 CNS it was 104%; in the experiment on PC-3 prostate it was 72.3%; in the experiment on SK-MEL-5 melanoma, 94.2%. Further, the growth with UACC-62 melanoma is 75.6%; with LOX IMVI melanoma, 88.8%; in the experiment on SK-MEL-28 melanoma it was 94.4%; with SN12C renal it was 64.3%; with UO-31 renal, -26.5% (active); with TK-10 renal, 95.2%. Besides, the growth was 47.9% with ACHN renal, -64% (active) in the experiment with CAKI-1 renal and 90% in the experiment on A498 renal.
On to `COc1cc2ncnc(-n3ncc4cc(NC(=O)Nc5ccc(Cl)c(Cl)c5)ccc43)c2cc1OC`, for which the growth with HCT-15 colon is -35.7% (active); in the experiment on HT29 colon, -16.7% (active); in the experiment with SNB-75 CNS, -57.7% (active); in the experiment with SNB-19 CNS, 10.4%; with PC-3 prostate, -57.1% (active); with SK-MEL-5 melanoma it was -82.8% (active). In addition, the growth is -68.5% (active) with UACC-62 melanoma; -77.7% (active) with LOX IMVI melanoma; -70.9% (active) in the experiment on SK-MEL-28 melanoma; -26.6% (active) in the experiment on SK-MEL-2 melanoma; -16.1% (active) with EKVX NSCLC; 3.99% (active) in the experiment on SN12C renal. Moreover, the growth is -17.2% (active) in the experiment with UO-31 renal; -14.1% (active) with TK-10 renal; -61.6% (active) with ACHN renal; 8.96% (active) in the experiment with CAKI-1 renal; -22.7% (active) in the experiment with A498 renal; 22.3% with CCRF-CEM leukemia. In addition, the growth with MOLT-4 leukemia is 9.19% (active).
In the case of `CSc1nc(N)n2nccc2n1`, the growth is 108% in the experiment on HCT-15 colon; 102% in the experiment with HT29 colon; 78.5% in the experiment on SNB-75 CNS; 99.7% in the experiment with SNB-19 CNS; 93.5% with PC-3 prostate; 98.8% in the experiment with SK-MEL-5 melanoma. The growth was 98.6% in the experiment on UACC-62 melanoma; 97.4% in the experiment with LOX IMVI melanoma; 98.5% with SK-MEL-28 melanoma; 115% in the experiment with SK-MEL-2 melanoma; 96.8% in the experiment with SN12C renal; 65.4% with UO-31 renal. Besides, the growth in the experiment on TK-10 renal is 99.8%; with ACHN renal it was 112%; in the experiment with CAKI-1 renal, 70.6%; with A498 renal, 109%; in the experiment with MOLT-4 leukemia it was 98.9%.
As for `N=C(N)c1ccc(-c2ccc(-c3cc(Cl)cc(Cl)c3)s2)cc1`, the growth is -85.9% (active) in the experiment with HCT-15 colon; -38% (active) in the experiment with HT29 colon; -90.6% (active) in the experiment with SNB-75 CNS; -73.5% (active) in the experiment on SNB-19 CNS; -81.6% (active) in the experiment on PC-3 prostate; -93.7% (active) with SK-MEL-5 melanoma. In addition, the growth was -80.4% (active) in the experiment with UACC-62 melanoma; -78.6% (active) in the experiment on LOX IMVI melanoma; -86.4% (active) in the experiment on SK-MEL-28 melanoma; -46.1% (active) in the experiment on SK-MEL-2 melanoma; -72% (active) with EKVX NSCLC; -77% (active) with SN12C renal. Besides, the growth is -77.5% (active) with UO-31 renal; -74.8% (active) in the experiment with TK-10 renal; -94.4% (active) in the experiment with ACHN renal; -90.2% (active) in the experiment with CAKI-1 renal; -94.6% (active) in the experiment with A498 renal; -67.1% (active) in the experiment on CCRF-CEM leukemia. In addition, the growth in the experiment with MOLT-4 leukemia is -50.3% (active).
For `CCOC(=O)c1csc(-c2ccc(COC(=O)c3ccccc3)o2)n1`, the growth is 96% with HCT-15 colon; 104% in the experiment on HT29 colon; 92% in the experiment with SNB-75 CNS; 97.5% with SNB-19 CNS; 96.6% in the experiment with PC-3 prostate; 98.2% in the experiment on SK-MEL-5 melanoma. Moreover, the growth in the experiment with UACC-62 melanoma was 102%; with LOX IMVI melanoma it was 110%; with SK-MEL-28 melanoma, 101%; with SK-MEL-2 melanoma it was 107%; in the experiment with SN12C renal, 96.1%; with UO-31 renal, 83.5%. Further, the growth in the experiment on TK-10 renal was 107%; in the experiment with CAKI-1 renal, 81.2%; in the experiment on A498 renal it was 112%; in the experiment with MOLT-4 leukemia, 4.16% (active).
`CCOC(=O)c1c(C)oc2ncnc(Nc3ccc(NC(=O)Nc4cccc(Cl)c4)cc3)c12`: the growth in the experiment with HCT-15 colon is 59%; with HT29 colon it was 37.1%; in the experiment with SNB-75 CNS, 70.6%; in the experiment with SNB-19 CNS, 84.7%; with SK-MEL-5 melanoma, 53%; in the experiment with UACC-62 melanoma, 69.1%. For the same molecule, the growth was 64.1% with LOX IMVI melanoma; 61.8% with SK-MEL-28 melanoma; 72.7% in the experiment with SK-MEL-2 melanoma; 72.3% in the experiment with EKVX NSCLC; 74% with SN12C renal; 50.4% in the experiment with UO-31 renal. In addition, the growth was 79.2% in the experiment on TK-10 renal; 57.5% in the experiment with ACHN renal; 90.8% with CAKI-1 renal; 63% in the experiment with A498 renal; 31.5% in the experiment on CCRF-CEM leukemia; 49.3% in the experiment on MOLT-4 leukemia.
